Assay [1] is described as follows: Tanguay_ZF_120hpf_OTIC_legacy: (Legacy) Oregon State University Tanguay Lab 120 Hour Post-fertilization zebrafish Assay for Otic Vesicle Malformation (AID 2283639). The gist of the method: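 Otic vesicle malformation is read as a yes/no morphology call at 120 hpf. Exposure is static at 28C with 0.64% (vol/vol) DMSO; embryos that die are excluded from non-mortality endpoints.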

Assay [2] can be described thus: Tanguay_ZF_120hpf_PE_legacy: (Legacy) Oregon State University Tanguay Lab 120 Hour Post-fertilization zebrafish Assay for Pericardial Edema (AID 2283640).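 As to AC50: potency for increased incidence of pericardial edema versus DMSO baseline.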 The gist of the method:
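Tropical 5D wild-type zebrafish embryos were statically exposed until 120 hpf at 28C, with 0.64% DMSO final. Pericardial edema was scored by brightfield as present or absent; endpoints were not scored in dead embryos.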

Assay [3] can be described thus: Tanguay_ZF_120hpf_BRAI_legacy: (Legacy) Oregon State University Tanguay Lab 120 Hour Post-fertilization zebrafish Assay for Brain Malformation (AID 2283641). The gist of the method: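 Tropical 5D wild-type zebrafish embryos exposed statically until 120 hpf at 28C, 0.64% DMSO final, sealed and dark. Brain malformation scored present/absent by brightfield at 120 hpf; dead embryos excluded. Trimethyltin chloride 5uM positive control.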

Assay [4] in a line: Tanguay_ZF_120hpf_SOMI_legacy: (Legacy) Oregon State University Tanguay Lab 120 Hour Post-fertilization zebrafish Assay for Somite Malformation (AID 2283647). The gist of the method:
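Dechorionated Tropical 5D wild-type zebrafish embryos, one per well from 6 hpf, statically exposed at 28C to 120 hpf in 0.64% DMSO; somite malformation scored present/absent by brightfield; trimethyltin 5 uM positive control; dead embryos not scored.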

Assay [5] can be described thus: Tanguay_ZF_120hpf_PFIN_legacy: (Legacy) Oregon State University Tanguay Lab 120 Hour Post-fertilization zebrafish Assay for Pectoral Fin Malformation (AID 2283648).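 Also: each larva judged yes or no for fin defect by brightfield with dead larvae skipped.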 The essentials:
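Tropical 5D wild-type embryos, dechorionated with pronase at 4 hpf, were placed singly in wells at 6 hpf and statically exposed until 120 hpf at 28C, sealed and dark, with 0.64% (vol/vol) final DMSO; pectoral fin malformation scored present/absent.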

Assay [6] in a line: Tanguay_ZF_120hpf_CFIN_legacy: (Legacy) Oregon State University Tanguay Lab 120 Hour Post-fertilization zebrafish Assay for Caudal Fin Malformation (AID 2283649). The gist of the method:
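Dechorionated Tropical 5D wild-type embryos, one per well from 6 hpf, static exposure to 120 hpf at 28C in 0.64% DMSO. Caudal fin malformation scored by brightfield as present/absent; not scored in dead embryos.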

Assay [7] in a line: Tanguay_ZF_120hpf_PIG_legacy: (Legacy) Oregon State University Tanguay Lab 120 Hour Post-fertilization zebrafish Assay for Pigmentation Malformation (AID 2283650). The gist of the method:
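Tropical 5D wild-type zebrafish embryos, dechorionated with pronase at 4 hpf, were exposed singly from 6 hpf to 120 hpf statically at 28C in sealed, dark plates with 0.64% DMSO; pigmentation scored present/absent by brightfield microscopy, fitted against DMSO.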

Assay [8] can be described thus: Tanguay_ZF_120hpf_CIRC_legacy: (Legacy) Oregon State University Tanguay Lab 120 Hour Post-fertilization zebrafish Assay for Circulatory Malformation (AID 2283651). The gist of the method:
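Using wild-type Tropical 5D zebrafish, we exposed dechorionated embryos from 6 to 120 hpf in embryo medium with 0.64% DMSO. Circulatory defects were scored as present or absent; 5uM trimethyltin chloride served as positive control.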

Read-out in assay [9]: kallikrein-3 (KLK3), KLK3 (gene 354)
The assay is described as follows: LTEA_HepaRG_KLK3: Life Technologies and Expression Analysis (LTEA) Assay for kallikrein-3 (KLK3) using HepaRG (AID 2283652; active = hit-call score of the fitted dose curve at least 0.9, where 1 is the maximum; inactive = score below 0.9). The settings on record: mRNA level, 48 h; actives raise or lower the signal. As for the experimental part: LTEA_HepaRG is a cell based, multiplexed-readout assay that uses HepaRG, a human liver cell line, with measurements taken at 48 hours after chemical dosing on a 96-well plate.LTEA_HepaRG_KLK3 is one of 102 assay component(s) measured in the LTEA HepaRG cell culture assay. It is a marker of Cellular remodeling.Data from the assay component LTEA_HepaRG_KLK3 was analyzed into 1 endpoint. This assay endpoint, LTEA_HepaRG_KLK3, was analyzed with bidirectional fitting relative to DMSO as the negative control and baseline of activity. Using a type of inducible reporter, measures of mRNA induction for gain or loss-of-signal activity can be used to understand regulation of transcription factor activity. To generalize the intended target to other relatable targets, this assay endpoint is annotated to the protease intended target family, where the subfamily is Cellular remodeling.
A total of 1060 chemcials from the ToxCast library were tested in eight-point concentration-response experiments. Cell culture and cytotoxicity assays were conducted at Thermo Fisher Scientific's Custom Services facility (Madison, WI). A single lot of human HepaRG cells (Thermo Fisher Scientific, Frederick, MD) was used for the cell culture experiments. 96-well format collagen type I coated plates of human HepaRG cells were prepared using established methods. Briefly, cryopreserved HepaRG cells were thawed, plated at a density of approximately 100,000 cells/well in HepaRG Thaw, Plate, and General Purpose media (HPRG770, Thermo Fisher Scientific), and incubated for 48 hours. […] Fluidigm's 96.96 Dynamic ArrayTM (Fluidigm, Amsterdam, the Netherlands) technology was used for gene expression analyses by quantitative reverse transcription polymerase chain reaction (qRT-PCR, performed by Quintiles/Expression Analysis, Durham, NC)89. […]

Records with an inconclusive call do not appear. Active and inactive are the calls of the source. The calls were made as follows, unless noted: active = hit-call score of the fitted dose curve at least 0.9, where 1 is the maximum; inconclusive = response in the unintended direction; inactive = score below 0.9.

As to `COc1cc(Cl)c(OC)cc1Cl`, the call in [1], in assay [2], in assay [3], in [4], in assay [5] and in [6] was inactive. Further, the outcome in assay [7] and in [8] was inactive.

In the case of `N#Cc1c(Cl)cccc1Cl`, the result in assay [1], in assay [2], in assay [3], in [4], in [5] and in assay [6] was inactive. The call in assay [7] and in [8] was inactive.

As for `O=c1n(Cl)c(=O)n(Cl)c(=O)n1Cl`, the molecule was called inactive in assay [1], in [2], in assay [3], in [5], in assay [6] and in [7]. For the same molecule, the outcome in [8] was inactive.

For `CC(C)N1C(=O)c2ccccc2NS1(=O)=O`, the molecule was classed as inactive in assay [1], in assay [2], in assay [3], in [4], in [5] and in [8].

With `CC(C)N1C(=O)N(c2ccccc2)CSC1=NC(C)(C)C`, the outcome in assay [1], in assay [2], in assay [4], in assay [5], in assay [6] and in assay [7] was inactive.

`CNC(=O)N(C)c1nnc(C(C)(C)C)s1`: the molecule was called inactive in [1], in assay [2], in assay [3], in assay [4], in [5] and in assay [6]. For the same molecule, the molecule was called inactive in [7] and in assay [8].

Regarding `CNC(=O)Oc1cccc2ccccc12`, the result in assay [1], in assay [2], in assay [3], in [4], in assay [6] and in [8] was inactive.

`Nc1c(Cl)c(Cl)nc(C(=O)O)c1Cl`: the call in [1], in assay [2], in assay [3], in assay [5], in assay [6] and in assay [7] was inactive. The molecule was called inactive in [8] and in assay [9].

Turning to `Cc1nc(N(C)C)nc(OC(=O)N(C)C)c1C`, the molecule was classed as inactive in [1], in assay [2], in assay [4], in assay [5], in assay [6] and in assay [7]. Besides, the call in assay [8] was inactive.

Regarding `CO/N=C(/C1=NOCCO1)c1ccccc1Oc1ncnc(Oc2ccccc2Cl)c1F`, the AC50 (in general, the midpoint of the concentration-response curve, whichever way the signal moves) was 0.936 µM (active) in [2] and 6.85 µM (active) in [6]. In addition, the molecule was classed as inactive in assay [3], in assay [4], in [5] and in [8].

On to `CCOP(=S)(OCC)Oc1nc(Cl)n(C(C)C)n1`, for which the call in assay [2], in assay [3], in [4], in assay [5], in assay [6] and in [7] was inactive. Moreover, the call in assay [8] was inactive.

Take `O=C(O)c1c(Cl)ccc2cc(Cl)cnc12`: the call in assay [1], in assay [2], in [5], in assay [6] and in assay [7] was inactive.

Consider `CCSC(=O)N1CCCCCC1`, for which the molecule was classed as inactive in [1], in [3], in [4], in [5], in assay [6] and in assay [7]. Further, the molecule was called inactive in assay [8].

As to `COCc1cnc(C2=NC(C)(C(C)C)C(=O)N2)c(C(=O)O)c1` (stereo unspecified), the molecule was called inactive in assay [2], in [3], in assay [4], in assay [5], in assay [6] and in [7]. The molecule was classed as inactive in [8].

For `CC(C)(C)C(=O)C(Oc1ccc(Cl)cc1)n1cncn1` (stereo unspecified), in [2], the AC50 was 37.5 µM (active). Also, the result in assay [3], in [4], in [5], in assay [6], in assay [7] and in assay [8] was inactive.

`C=CCOC(=O)C(C)(C)OC(=O)c1cc(-n2c(=O)cc(C(F)(F)F)n(C)c2=O)ccc1Cl`: the outcome in [2], in [3], in assay [5], in assay [6], in assay [7] and in assay [8] was inactive.

In the case of `CC(C)C1(C)N=C(c2ncccc2C(=O)O)NC1=O` (stereo unspecified), the result in assay [1], in [2], in assay [3], in [5], in [6] and in [7] was inactive.

Take `CSC(=O)c1c(C(F)F)nc(C(F)(F)F)c(C(=O)SC)c1CC(C)C`: the result in assay [1], in assay [2], in assay [3], in assay [4], in assay [5] and in assay [6] was inactive. Also, the outcome in assay [8] was inactive.

For the molecule `Cc1c(COC(=O)[C@@H]2[C@H](/C=C(\Cl)C(F)(F)F)C2(C)C)cccc1-c1ccccc1`, the call in assay [1], in assay [2], in [3], in [4], in assay [5] and in assay [6] was inactive. The outcome in assay [7] and in [8] was inactive.

Consider `COP(=S)(OC)SCn1nnc2ccccc2c1=O`, for which the molecule was called inactive in [1], in assay [2], in [3], in assay [6], in [7] and in assay [8].

The record behind these values is PubChem BioAssay (EPA / NIEHS).
